# Measurements: PubChem BioAssay
# The source made the active and inactive calls.
# What was measured:
# Albumin (Bos taurus) = Albumin (Bos taurus) (UniProt P02769); assay: bovine serum albumin binders on microarray, profiling panel, artefact control for SMM control protein annotation, biochemical, small-molecule microarray, Alexa647 label, 635/667 nm fluorescence (AID 1118); conditions: BSA-A647 binding, fluorescence 635 nm, higher = more signal;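 further: score merges 667 nm emission intensity and signal-to-noise per printed compound spot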
# Chain of Albumin (Bos taurus) (P02769 whole entry, looked up): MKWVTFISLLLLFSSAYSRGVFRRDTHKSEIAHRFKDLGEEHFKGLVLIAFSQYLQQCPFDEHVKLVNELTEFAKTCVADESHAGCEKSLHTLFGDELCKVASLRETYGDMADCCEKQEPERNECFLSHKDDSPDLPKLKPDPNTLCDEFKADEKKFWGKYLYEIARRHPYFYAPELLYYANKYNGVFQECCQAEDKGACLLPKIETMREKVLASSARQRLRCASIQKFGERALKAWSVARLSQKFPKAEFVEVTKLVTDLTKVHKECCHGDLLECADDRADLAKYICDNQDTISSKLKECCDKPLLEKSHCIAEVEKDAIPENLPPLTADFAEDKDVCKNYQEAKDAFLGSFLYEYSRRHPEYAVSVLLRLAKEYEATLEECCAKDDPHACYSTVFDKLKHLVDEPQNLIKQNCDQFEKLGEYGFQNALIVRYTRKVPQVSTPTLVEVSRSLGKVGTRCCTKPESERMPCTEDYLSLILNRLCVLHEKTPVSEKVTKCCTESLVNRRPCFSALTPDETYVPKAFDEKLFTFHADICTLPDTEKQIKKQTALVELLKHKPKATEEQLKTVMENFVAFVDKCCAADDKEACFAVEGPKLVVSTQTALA
# [1] = small-molecule microarray binders of probe aXIP, primary screen, biochemical, NeuroSMM set, 635/667 nm fluorescence (AID 1119); conditions: higher = more signal, called active from +8 up or from −8 down;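 further: probe is the protein aXip251-270 applied at 1 µg/mL to compound-printed slides; binding of probe to printed compounds measured as 667 nm fluorescence plus signal to noise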
# [2] = small-molecule binders of probe aNOTCH3, primary screen, biochemical, small-molecule microarray, 635/667 nm fluorescence (AID 1120); conditions: higher = more signal;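 further: probe is a biotin-tagged antibody raised against NOTCH3 rather than NOTCH3 protein; score merges spot fluorescence near 667 nm with spot signal to noise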
# [3] = small-molecule binders of probe aNOTCH2, primary screen, biochemical, small-molecule microarray, 635/667 nm fluorescence (AID 1121); conditions: higher = more signal;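 further: score merges feature fluorescence read at 667 nm with its signal to noise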
# [4] = target: Carbonic anhydrase 2 (Homo sapiens) (UniProt P00918); assay: CAII small-molecule binders, profiling panel, biochemical, small-molecule microarray, Alexa647-labelled CAII (AID 1122); conditions: CAII-A647 binding fluorescence, higher = more signal
# [5] = COS7 lysate on small-molecule microarray, probe aHis, 635 nm (AID 1123); conditions: COS7 cell lysate, fluorescence, higher = more signal;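 further: z-score combines 667nm fluorescence intensity with signal-to-noise per printed compound spot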
# [6] = compound binding in COS7 lysate, probe aLAP1, primary screen, cell lysate, small-molecule microarray (AID 1124); conditions: probe aLAP1, fluorescence, higher = more signal;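 further: lysate comes from COS7 cells expressing LAP1 and is applied at 0.3 µg/mL; score merges spot fluorescence near 667 nm with signal-to-noise over triplicate slides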
# Sam68 (KHDRBS1) = assay: Sam68 small-molecule binders, primary screen, biochemical, small-molecule microarray, 635 nm fluorescence (AID 1125); conditions: small-molecule microarray binding, higher = more signal;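 further: score merges 667 nm channel intensity with signal to noise over triplicate slides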
# [7] = tested on: Chordin-like protein 2 (CHRDL2); assay: CHRDL2 small-molecule binders, primary screen, biochemical, small-molecule microarray, 635 nm fluorescence (AID 1126); conditions: small-molecule microarray binding, fluorescence 635 nm; higher = more signal;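 further: printed compound slides probed with Chrdl2 protein at 4 µg/mL for 1 h at 4 C; score merges 667 nm emission intensity with signal to noise over three replicate slides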
# [8] = target: Concanavalin-A (Canavalia ensiformis) (UniProt P02866); assay: ConA small-molecule binders, primary screen, artefact control for SMM control protein annotation, biochemical, small-molecule microarray, Alexa647 label, 635 nm (AID 1127); conditions: ConA-A647 binding fluorescence, higher = more signal;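 further: z combines 667 nm emission intensity with signal-to-noise across three replicate slides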
# Chain of Concanavalin-A (Canavalia ensiformis) (P02866 whole entry, looked up): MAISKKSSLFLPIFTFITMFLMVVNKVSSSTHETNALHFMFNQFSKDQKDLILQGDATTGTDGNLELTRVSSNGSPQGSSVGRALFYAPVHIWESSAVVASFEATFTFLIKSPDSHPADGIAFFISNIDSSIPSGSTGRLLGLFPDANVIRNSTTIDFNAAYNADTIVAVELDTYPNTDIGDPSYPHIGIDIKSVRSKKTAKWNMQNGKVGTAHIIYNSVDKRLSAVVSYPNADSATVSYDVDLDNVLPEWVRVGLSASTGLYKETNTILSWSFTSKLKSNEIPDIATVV
# [9] = anti-His antibody binders, primary screen, artefact control for SMM control protein annotation, biochemical, small-molecule microarray, 635 nm fluorescence (AID 1128); conditions: anti-His Alexa647 antibody binding, higher = more signal;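 further: score merges feature fluorescence with signal-to-noise for each printed compound spot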
# [10] = tested on: Human papillomavirus type 1a E7 protein (residues 1-88); assay: HPV1a E7 small-molecule binders, primary screen, biochemical, small-molecule microarray, residues 1-88, 635 nm (AID 1129); conditions: small-molecule microarray binding, fluorescence 635 nm; higher = more signal
# [11] = target: Focal adhesion kinase 1 (Homo sapiens) (UniProt Q05397); assay: small-molecule microarray binders of FAK, primary screen, biochemical, 635/667 nm fluorescence, BSA, DTT (AID 1130); conditions: PTK2 binding, 635 nm fluorescence, higher = more signal;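 further: composite of spot emission at 667 nm and signal to noise over triplicate slides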
# Chain of Focal adhesion kinase 1 (Homo sapiens) (Q05397 whole entry, looked up): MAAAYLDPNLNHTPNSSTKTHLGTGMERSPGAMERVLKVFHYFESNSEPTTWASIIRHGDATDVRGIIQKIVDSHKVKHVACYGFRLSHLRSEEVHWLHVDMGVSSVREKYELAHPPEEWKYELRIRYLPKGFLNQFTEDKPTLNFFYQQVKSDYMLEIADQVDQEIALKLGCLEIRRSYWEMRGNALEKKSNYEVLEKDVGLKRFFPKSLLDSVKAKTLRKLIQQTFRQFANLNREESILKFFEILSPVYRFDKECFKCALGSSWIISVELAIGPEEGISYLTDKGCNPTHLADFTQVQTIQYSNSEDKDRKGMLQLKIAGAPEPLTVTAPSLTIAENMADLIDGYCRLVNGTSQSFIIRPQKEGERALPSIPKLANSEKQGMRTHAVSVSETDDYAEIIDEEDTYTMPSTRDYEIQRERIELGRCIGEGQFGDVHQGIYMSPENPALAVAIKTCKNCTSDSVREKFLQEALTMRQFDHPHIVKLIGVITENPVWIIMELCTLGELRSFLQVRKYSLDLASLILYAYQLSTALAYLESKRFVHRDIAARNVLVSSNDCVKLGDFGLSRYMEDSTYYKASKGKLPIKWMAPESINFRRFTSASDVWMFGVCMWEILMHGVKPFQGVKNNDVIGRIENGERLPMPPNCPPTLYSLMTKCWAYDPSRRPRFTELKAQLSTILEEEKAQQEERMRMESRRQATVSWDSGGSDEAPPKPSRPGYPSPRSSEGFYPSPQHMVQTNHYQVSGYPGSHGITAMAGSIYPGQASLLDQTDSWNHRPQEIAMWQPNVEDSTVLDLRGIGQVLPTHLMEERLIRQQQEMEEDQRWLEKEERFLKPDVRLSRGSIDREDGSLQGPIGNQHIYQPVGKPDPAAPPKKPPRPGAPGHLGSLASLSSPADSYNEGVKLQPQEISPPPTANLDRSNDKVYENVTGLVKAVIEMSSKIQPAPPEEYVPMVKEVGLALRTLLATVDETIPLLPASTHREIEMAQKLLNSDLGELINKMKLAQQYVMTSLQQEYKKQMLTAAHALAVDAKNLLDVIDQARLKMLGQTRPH
# [12] = tested on: Fibrinogen (Alexa647-labelled); assay: fibrinogen binders on compound microarrays, profiling panel, artefact control for SMM control-protein annotation, biochemical, small-molecule microarray, 635/667 nm fluorescence (AID 1131); conditions: fibrinogen-A647 binding fluorescence, higher = more signal;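 further: z-score merges 667 nm fluorescence with per-spot signal-to-noise over triplicate slides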
# [13] = target: Follistatin (Homo sapiens) (UniProt P19883); assay: follistatin binders on small-molecule microarrays, primary screen, biochemical, small-molecule microarray, 635/667 nm fluorescence (AID 1132); conditions: FST binding, 635 nm fluorescence, higher = more signal
# Chain of Follistatin (Homo sapiens) (P19883 whole entry, looked up): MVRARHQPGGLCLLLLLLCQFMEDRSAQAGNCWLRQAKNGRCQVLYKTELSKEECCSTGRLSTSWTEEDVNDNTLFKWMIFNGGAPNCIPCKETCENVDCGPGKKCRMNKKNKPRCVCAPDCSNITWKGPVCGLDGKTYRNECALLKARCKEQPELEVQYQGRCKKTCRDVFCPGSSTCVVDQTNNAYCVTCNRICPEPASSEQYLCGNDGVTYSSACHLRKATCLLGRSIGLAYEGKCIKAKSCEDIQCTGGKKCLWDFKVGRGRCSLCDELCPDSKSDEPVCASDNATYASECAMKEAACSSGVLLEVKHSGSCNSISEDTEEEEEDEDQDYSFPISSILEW
# [14] = target: Fibroblast growth factor 2 (Homo sapiens) (UniProt P09038); assay: FGF2 binders on small-molecule microarrays, primary screen, biochemical, small-molecule microarray, 635/667 nm fluorescence (AID 1133); conditions: small-molecule microarray binding, FGF2, fluorescence 635/667; higher = more signal
# Chain of Fibroblast growth factor 2 (Homo sapiens) (P09038 whole entry, looked up): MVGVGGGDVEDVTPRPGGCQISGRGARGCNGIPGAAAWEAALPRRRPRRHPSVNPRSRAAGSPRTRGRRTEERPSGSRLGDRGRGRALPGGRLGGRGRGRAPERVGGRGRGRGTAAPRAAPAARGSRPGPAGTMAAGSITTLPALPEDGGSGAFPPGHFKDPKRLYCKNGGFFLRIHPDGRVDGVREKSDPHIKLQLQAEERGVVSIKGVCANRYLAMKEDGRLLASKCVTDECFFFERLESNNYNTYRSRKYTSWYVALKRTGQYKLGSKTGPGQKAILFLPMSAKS
# [15] = mitochondrial membrane potential change in A549 cells, profiling panel, cell-based, JC-1 fluorescence, basal, 24 h, 100 nL (AID 1138); conditions: higher = more signal;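 further: A549 lung adenocarcinoma cells under basal conditions with no added stimulus; test concentration not given here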
# Lefty1 = Lefty1 binders on small-molecule microarrays, primary screen, biochemical, small-molecule microarray, 635/667 nm fluorescence (AID 1139); conditions: small-molecule microarray binding, fluorescence 635/667; higher = more signal
# [16] = tested on: wheat germ agglutinin (Triticum aestivum), Alexa647-labelled; assay: wheat germ agglutinin binders on compound microarrays, profiling panel, artefact control for SMM control-protein annotation, biochemical, small-molecule microarray, 635/667 nm fluorescence (AID 1140); conditions: WGA-A647 binding, 635 nm fluorescence, higher = more signal;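 further: score merges 667 nm feature emission with signal to noise over triplicate slides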
# [17] = target: Luciferin 4-monooxygenase (Photinus pyralis) (UniProt P08659); assay: firefly luciferase enzyme inhibitors, primary screen, biochemical, luminescence, purified enzyme, 2006 set (AID 1141); conditions: SteadyGlo luminescence, 30 min, higher = more signal, called active from +8 up or from −8 down;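 further: cell-free assay with purified firefly luciferase at 100 ng per well in PBS; test concentration not given here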
# Chain of Luciferin 4-monooxygenase (Photinus pyralis) (P08659 whole entry, looked up): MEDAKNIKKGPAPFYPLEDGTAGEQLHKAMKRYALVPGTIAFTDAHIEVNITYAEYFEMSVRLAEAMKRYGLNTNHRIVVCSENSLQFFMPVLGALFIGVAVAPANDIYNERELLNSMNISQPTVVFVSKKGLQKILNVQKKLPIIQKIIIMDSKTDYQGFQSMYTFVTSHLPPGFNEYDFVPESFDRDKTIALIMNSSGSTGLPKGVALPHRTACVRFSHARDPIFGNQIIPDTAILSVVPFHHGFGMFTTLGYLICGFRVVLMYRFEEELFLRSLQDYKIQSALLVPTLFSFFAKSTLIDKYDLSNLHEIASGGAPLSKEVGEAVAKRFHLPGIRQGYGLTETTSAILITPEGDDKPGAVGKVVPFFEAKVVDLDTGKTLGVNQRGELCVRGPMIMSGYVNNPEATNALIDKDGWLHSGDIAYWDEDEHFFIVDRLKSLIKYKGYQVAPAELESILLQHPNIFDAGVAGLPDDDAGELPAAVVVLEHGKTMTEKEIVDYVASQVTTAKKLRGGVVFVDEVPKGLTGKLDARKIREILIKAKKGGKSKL
SMILES,composite z-score (Albumin (Bos taurus)),composite Z-score [1],composite z-score [2],composite z-score [3],composite z-score [4],composite z-score [5],composite z-score [6],composite z-score (Sam68 (KHDRBS1)),composite z-score [7],composite z-score [8],composite z-score [9],composite z-score [10],composite z-score [11],composite z-score [12],composite z-score [13],composite z-score [14],z-score [15],composite z-score (Lefty1),composite z-score [16],z-score [17]
C=C(CC1([C@@H](NP(=O)(c2ccccc2)c2ccccc2)[C@H]2C[C@@H]2CCCC)CC1)c1cccc(OC)c1,0.615,0.107 (inactive),0.222,0.119,0.334,1.86,-0.151,-0.176,-1.06,0.506,1.18,0.811,0.751,0.269,0.43,-0.7,0.959,-0.739,0.344,2.59 (inactive)
CCOC(=O)C[C@H]1[C@H](OC(=O)c2cc3ccccc3oc2=O)[C@@H](NC(=O)c2ccc(-c3ccccc3)cc2)c2cc(OCCCO)ccc2N1C(=O)Cc1ccc(OC)cc1,0.0146,0.243 (inactive),0.213,-0.0578,0.383,1.07,0.774,0.864,0.346,0.833,0.396,1.19,0.414,0.522,0.679,1.41,-0.424,0.907,0.266,0.853 (inactive)
CN1C(=O)C2C=CC(C(O)c3cccs3)N(N(c3ccccc3)c3ccccc3)C2C1=O (stereo not given),0.994,0.343 (inactive),0.17,-0.0037,0.714,1.69,0.518,1.02,-0.362,0.644,2.34,1.08,0.663,0.954,0.569,-0.469,0.7,0.169,1.06,-0.697 (inactive)
C=CCNC(=O)[C@@H]1[C@H]2C(=O)O[C@H](c3ccccc3)[C@H](c3ccccc3)N2[C@H](c2ccc(OCCO)cc2)[C@@]12C(=O)Nc1ccc(C#CC3=CCCCC3)cc12,0.806,0.653 (inactive),0.0493,-0.145,0.512,1.33,0.402,1.3,0.0821,1.14,1.15,1.23,1.08,0.972,1.1,0.582,-1.56,1.11,0.898,-0.806 (inactive)
COC(=O)[C@@]1(Cc2ccc(F)cc2)[C@H]2c3cc(C(=O)N(C)C)n(CCF)c3C[C@H]2CN1C(=O)c1ccccc1,0.914,0.312 (inactive),-0.0044,0.057,0.733,2.6,0.89,0.706,-0.411,0.476,1.67,0.911,0.0655,0.911,-0.0051,-0.162,0.656,-0.45,0.338,-1.09 (inactive)
CC1(C)OB(/C=C\CC(OC(=O)c2ccncc2)c2ccccc2)OC1(C)C (stereo not given),0.152,0.142 (inactive),-0.0345,-0.0464,0.918,0.677,0.953,0.426,0.381,-0.305,1.33,0.22,-0.113,-0.857,-0.397,-1.03,-0.242,-1.2,-1.28,-0.0512 (inactive)
COCCOC(=O)N1C(=O)[C@@]2(c3cc(C#CCNC(N)=O)ccc31)[C@H](c1ccccc1OCCO)N1[C@H](c3ccccc3)[C@H](c3ccccc3)OC(=O)[C@H]1[C@@H]2C(=O)N1CCCCCCC1,0.0576,0.627 (inactive),0.0556,-0.121,0.447,0.75,1.41,1.32,0.354,1.12,0.364,1.17,0.183,0.858,1.28,0.937,-1.51,0.76,1.13,-0.193 (inactive)
CC1C2C(CCCO)=CC(C3C(=O)N(C)C(=O)C23)N1Cc1cccc(OC(F)(F)F)c1 (stereo not given),1,-0.0186 (inactive),0.126,0.0083,0.854,2.43,0.267,1.29,-0.262,0.96,0.503,1.2,0.849,0.971,0.301,0.303,-0.703,0.286,0.877,-1.02 (inactive)
CCOC(=O)C[C@H]1[C@H](OC(=O)c2ccc(-c3ccccc3)cc2)[C@@H](NC(=O)c2ccc(-c3ccccc3)cc2)c2cc(OCCCO)ccc2N1C(=O)c1ccccc1,0.771,0.884 (inactive),0.0916,-0.129,0.277,0.895,0.331,1.32,-0.0105,1.06,0.0004,1.09,1.03,0.856,0.627,0.64,0.392,0.627,0.792,-0.339 (inactive)
Cc1ccc(S[C@]2(C(=O)NCCN3CCOCC3)CC(=O)N(C(C)C)[C@@H]2c2ccc(CO)cc2I)cc1,-0.233,0.289 (inactive),-0.0111,-0.0391,0.288,1.19,0.933,0.949,-0.975,-0.452,-1.03,-0.636,0.218,-1.09,-0.453,-0.706,1.94,-0.816,-0.581,-1.3 (inactive)
